The values that follow come from PubChem BioAssay AID1508602 (The Scripps Research Institute Molecular Screening Center, 2020).

Hit rate of the full screen: of about 650,000 compounds, about 6,800 (1%) were called active. The entries come from a sample that favours actives as a whole. A number with no mark means an inactive call. Cut-off read from the data, not from the text of the source: active = activation above about 4.9%; inactive = the rest.

Chain of G-protein coupled receptor 151 (Homo sapiens) (Q8TDV0 whole entry, looked up): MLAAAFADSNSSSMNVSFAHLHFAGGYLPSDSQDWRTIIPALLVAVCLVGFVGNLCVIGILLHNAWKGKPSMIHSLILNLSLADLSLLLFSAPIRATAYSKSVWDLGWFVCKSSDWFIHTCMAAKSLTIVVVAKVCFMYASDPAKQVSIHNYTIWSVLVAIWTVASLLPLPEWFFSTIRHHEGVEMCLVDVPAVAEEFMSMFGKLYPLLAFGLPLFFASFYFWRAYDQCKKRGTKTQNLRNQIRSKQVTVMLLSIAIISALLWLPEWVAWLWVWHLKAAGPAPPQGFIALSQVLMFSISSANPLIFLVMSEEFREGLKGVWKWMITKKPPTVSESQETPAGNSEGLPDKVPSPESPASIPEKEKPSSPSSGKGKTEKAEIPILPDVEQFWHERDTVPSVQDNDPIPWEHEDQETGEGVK

This test addresses G-protein coupled receptor 151 (Homo sapiens) (UniProt Q8TDV0). Put plainly: activates the human receptor GPR151, primary screen, cell-based, PathHunter beta-arrestin, luminescence (AID 1508602).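 Note: 0% = median of compound wells and 100% = cells with positive control.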 As to conditions: PathHunter beta-arrestin GPR151 cells, at 11.2 µM, active compounds read high.
In the case of `O=C1NC2(CCN(CC3CCC=CO3)CC2)Oc2ccccc21` (stereo not given), the activation is -0.166%.
As for `COc1ccc(CCN(C(C)=O)C2CC(=O)N(c3ccc(Cl)cc3)C2=O)cc1` (stereo not given), the activation is 2.31%.
Take `NC(=O)c1ccccc1NS(=O)(=O)c1cc(C(=O)O)c(Cl)cc1Cl`: the activation was 1.03%.
Consider `CCOc1ccc(NC(=O)COc2cc(C)c(Cl)c(C)c2)cc1`, for which the activation is -0.356%.
`CC1(C)Oc2ccc(C(=O)N3CCOCC3)cc2N(CC(=O)Nc2ccccc2)C1=O`: the activation is -0.343%.
Regarding `CCOC(=O)c1c(NC(=O)Nc2cccc(Cl)c2)sc2c1CCCC2`, the activation is 0.0535%.
Regarding `COc1ccc(NC(=O)Cn2c(-c3ccc(OC)cc3)cn(-c3ccc(C)cc3)c2=O)cc1`, the activation is 7.86% (active).
As to `CCc1ccc(NC(=O)CCS(=O)(=O)c2cc3c(cc2Cl)NC(=O)CO3)cc1`, the activation is 0.977%.
With `O=C(C(Cc1ccccc1)N1C(=O)C2C3c4ccccc4C(c4ccccc43)C2C1=O)N1CCOCC1` (stereo not given), the activation is 6.8% (active).
As to `Cc1ccc(CNC(=O)CCCCCn2c(SCc3cc(=O)n4ccccc4n3)nc3ccsc3c2=O)cc1`, the activation was 1.39%.
Take `OCCC1CN(Cc2ccc3cc(F)ccc3n2)CCN1C1CCCC1` (stereo not given): the activation was 9.5% (active).
In the case of `CCOC(=O)C1=C(C)N(c2ccc(C)cc2)C(=O)/C1=C\c1ccc(OC)cc1`, the activation was -0.542%.
For `Clc1ccccc1C1C=C(c2ccc(I)cc2)Nc2nnnn21` (stereo not given) the value was 13.5% (active); for `CC(C)CC(C(=O)Nc1ccc([N+](=O)[O-])cc1)N1C(=O)c2ccccc2C1=O` (stereo not given), 2.66%; for `FC(F)(F)c1cccc(CNc2ccnc(N3CCOCC3)n2)c1`, 0.285%.
Consider `COCCN1C(=O)CC(CC(=O)N(C)C(C)C)(c2ccccc2F)C1=O` (stereo not given), for which the activation is -1.69%.
The result for `CC(=O)Cn1c(=O)c2c(nc3n2CCCN3c2ccc(Br)cc2)n(C)c1=O` reads 5.99% (active); that for `C=CCN(CC=C)C(=O)CSc1nnc2c3ccccc3n(C)c2n1`, 0.64%.
For the compound `O=C(CSc1nc2ccccc2c(=O)n1CCCN1CCN(c2cccc(Cl)c2)CC1)N1CCCCCC1`, the activation was 0.298%.
Turning to `COc1ccccc1C(=O)N/C(=C\c1ccc2c(c1)OCO2)C(N)=O`, the activation was 6.4% (active).
For `COc1cccc(-c2nc3cc(NC(=O)c4cncc(Br)c4)ccc3o2)c1` the value was -0.0884%; for `COc1ccc(-c2cc(N)n(S(=O)(=O)c3ccc([N+](=O)[O-])cc3)n2)c(OC)c1`, -0.106%.
As for `Cc1nc2nc(SCc3ccc([N+](=O)[O-])cc3)nn2c(C)c1Cc1c(F)cccc1Cl`, the activation is 5.69% (active).
For the compound `COCCn1c(C)cc(C(=O)COC(=O)C2COc3ccccc3O2)c1C` (stereo not given), the activation is 0.229%.
For `CC(=O)Nc1nc(C)c(-c2csc(Nc3ccc(C)cc3)n2)s1` the value was 0.136%.
Consider `Cc1cccnc1-c1ccc2c(c1)CC(CNC(=O)[C@@H]1CCC(=O)N1)O2` (stereo not given in full), for which the activation is 0.168%.
In the case of `CCOc1ccccc1/C=C1/NC(=S)NC1=O`, the activation was 0.436%.
Take `Cn1ncc2c(Nc3cccc(S(=O)(=O)Nc4cccc(C(F)(F)F)c4)c3)ncnc21`: the activation is -0.0154%.
For `CCOC(=O)c1c(NC(=O)COC(=O)C(C)c2c(F)c(F)cc(F)c2F)sc2c1CCCC2` (stereo not given) the value was 1.7%; for `CCOC(=O)c1[nH]c2ccc(OC)cc2c1NC(=O)CN(C)C`, 6.75% (active).
On to `Cc1ccc(C(=O)NCC(=O)OCC(=O)Nc2cccc(Cl)c2)s1`, for which the activation was 0.82%.
For the compound `Cc1cccc(C)c1-n1c(=S)sc2c(=O)n(-c3cccc(Cl)c3)c(SCc3cccc([N+](=O)[O-])c3)nc21`, the activation was -0.958%.
In the case of `CC(C)n1nccc1-c1nnc(NC(=O)Cc2ccc(F)cc2)o1`, the activation is 3.52%.
Consider `c1ccc(NCc2cccc3ccccc23)nc1`, for which the activation is 5.45% (active).
For `COc1ccc(-c2noc(-c3ccc(Br)cc3)n2)cc1` the value was -0.475%; for `CC[n+]1c(/C=C/c2ccc(N(C)C)cc2)oc2ccccc21`, -0.273%.
On to `O=C(COc1ccc(Cl)cc1)Nc1ccc(F)c(F)c1`, for which the activation was 0.102%.
Regarding `CCc1ccc(N2N=C(C)/C(=C\c3ccc(-c4ccc5c(c4)C(=O)NC5=O)o3)C2=O)cc1`, the activation is 6.36% (active).
Take `COc1ccccc1N1CCN(C(=O)c2cc(-c3ccc(Cl)c(Cl)c3)nc3ccccc23)CC1`: the activation was -0.435%.
In the case of `C/C(=N\NC(=O)CCC(=O)N/N=C(\C)c1ccc(Cl)cc1)c1ccc(Cl)cc1`, the activation is 0.378%.
For `C=CCSc1nc2c(c(=O)n1CC1CCCC1)C1(CCCC1)Cc1ccccc1-2`, the activation was 0.419%.
Turning to `CC(=O)OCC#CCSc1nc2ccccc2o1`, the activation was -0.909%.
`CCOc1ccc(NC(=O)NC(=O)N(C)S(C)(=O)=O)cc1`: the activation was -0.0562%.
For `O=C(Nc1cccc(NC(=O)c2cccc(Cl)c2Cl)c1)c1ccco1`, the activation was -0.952%.
On to `O=C(NCc1ccc(F)cc1)c1nn2c(C(F)(F)F)cc(-c3cccs3)nc2c1Cl`, for which the activation was 0.443%.
With `Cc1cc(Oc2ncnc(N)c2[N+](=O)[O-])cc(C(C)C)c1`, the activation was 1.22%.
On to `Cc1cc2nc(-c3cccc(NC(=O)COc4ccc(Br)cc4)c3)oc2cc1C`, for which the activation was -0.225%.
For `COc1ccc(OC)c(C2=NOC(C(=O)Nc3cccc(O)c3)C2)c1` (stereo not given), the activation was 1.6%.
On to `Cc1nc(C)n(CCC(=O)N2CCN(Cc3ccccc3F)C[C@@H]2C(C)C)n1`, for which the activation is -0.818%.
On to `COc1ccc(NC(=O)/C(C#N)=C/c2ccccc2[N+](=O)[O-])cc1`, for which the activation was 0.536%.
As to `CCOC(=O)c1[nH]c2ccc(OC)cc2c1NC(=S)N1CCN(c2ncccn2)CC1`, the activation was 2.39%.
Take `COc1ccc(OC)c(/C=N/n2nnnc2N)c1`: the activation was 8.6% (active).
The result for `CN1C(=O)NC(=O)/C(=C\c2ccc(-c3ccc(Br)c(Cl)c3)o2)C1=O` reads -0.645%.
As for `Cc1ccc(Cl)cc1NC(=O)C1CC(=O)c2ccccc21` (stereo not given), the activation was 0.739%.
The result for `CC(C)c1nc(CNC(=O)Cn2nnnc2CN2C[C@@H](C)O[C@@H](C)C2)cs1` reads 0.432%; that for `COc1cc(C2Nc3cc(C)c(C)cc3NC3=C2C(=O)CC(C)(C)C3)cc(OC)c1OC` (stereo not given), 0.742%; that for `COc1ccccc1C(=O)CN1CCN(S(=O)(=O)c2ccc(Cl)cc2)CC1`, 1.49%.
With `Cc1[nH][nH]c(=O)c1C(c1ccc(-c2ccc(F)cc2[N+](=O)[O-])o1)c1c(C)[nH][nH]c1=O`, the activation is 6.05% (active).
Turning to `O=S(=O)(c1ccc2c(c1)CCCC2)N1CCOC(c2ccccc2)C1` (stereo not given), the activation is -1.43%.
For `Cc1ccc2cc(C#N)c(SCCO)nc2c1` the value was 6.39% (active); for `C/C(N)=C1\C(=O)C(=O)N(C)C1c1ccccc1` (stereo not given), -1.33%.
With `O=C(CSc1nnc(Cc2ccccc2)o1)c1ccc([N+](=O)[O-])cc1`, the activation was -0.861%.
Take `O=C(O)c1ccc(Br)c(N2C(=O)c3cc(Cl)c(Cl)cc3C2=O)c1`: the activation is 0.176%.
The result for `COc1ccc(CNC2CCCN(c3nc(C)c4ccc(C)cc4n3)CC2)cc1OC` (stereo not given) reads -0.801%; that for `OCC1(Cc2ccccc2C(F)(F)F)CCN(Cc2ccncc2)CC1`, -0.707%.
For `CCOC(=O)c1ccc(NC(=O)c2nn(Cc3ccccc3)c(=O)c3ccccc23)cc1` the value was -0.0773%.
For `COC(=O)C(C)CN1CCN(Cc2ccc3c(c2)OCO3)CC1` (stereo not given) the value was -1.4%.
Regarding `CC(=O)Nc1ccc(NC(=O)c2ccc3nc(Br)sc3c2)cc1`, the activation is 6.16% (active).
In the case of `CC(C)[C@@H](N)Cn1nc(-c2cccs2)ccc1=O`, the activation is 0.507%.
Regarding `Cn1c(SCC(=O)NC(Cc2ccccc2)C(=O)O)nnc1-c1ccncc1` (stereo not given), the activation was -0.851%.
The result for `O=C(N/N=C\c1ccccc1Cl)c1ccccn1` reads -5.29%; that for `CCOc1cc(C2C3=C(CCCC3=O)NC3=C2C(=O)CCC3)cc(Br)c1OCC`, 5.4% (active).
Consider `COCCn1nnnc1C(c1cc2c(C)cc(C)cc2[nH]c1=O)N1CCCC(C)C1` (stereo not given), for which the activation was 0.229%.
For `Cc1ccc[n+](-c2ncnc(N)c2[N+](=O)[O-])c1`, the activation was 6.28% (active).
The result for `COc1ccc(NC(=O)CCC(=O)N/N=C/c2ccccc2Cl)cc1` reads 0.396%.
The result for `O=C(Nc1cccc(-c2nnc3n2CCCCC3)c1)c1ccc(=O)n(Cc2ccccc2)n1` reads -1.56%; that for `c1ccc(Nc2cc(NCc3ccc4c(c3)OCO4)ncn2)cc1`, -0.773%.
In the case of `NCCCC[C@@H]1NC(=O)[C@H]2CN(C(=O)OCc3ccccc3)CCN2C1=O`, the activation was -0.551%.
As to `CCN(CC)C(=O)C1CCCN(c2cc(Nc3ccccc3)nc(N)n2)C1` (stereo not given), the activation was 1.77%.
As for `Cc1nn(-c2ccccc2)c2c1C(c1ccc(-c3ccccc3)cc1)C(C#N)=C(N)O2` (stereo not given), the activation was -3.52%.
Turning to `Brc1cccc(-c2cnc3ccc(NC4CCOCC4)nn23)c1`, the activation was -0.245%.
Consider `COc1ccccc1CNC(=O)C1CCN(Cc2nc(-c3ccccc3C)oc2C)CC1`, for which the activation is -0.157%.
For `Cc1ccc(NC(=O)c2cccc(N(C)C)c2)cc1NC(=O)c1ccc(O)cc1`, the activation was 8.84% (active).
With `Cc1ccc(C)c(NC(=O)C(Cc2ccccc2)N2C(=O)c3cccc([N+](=O)[O-])c3C2=O)c1` (stereo not given), the activation is 1.63%.
As to `COc1cccc(-c2nnc(N)s2)c1`, the activation was -0.725%.
For `CCCCc1ccc2c(N)c(C(=O)Nc3ccc(C(=O)O)cc3)sc2n1` the value was -1.27%; for `O=C(c1cc([N+](=O)[O-])ccc1NC1CCCCC1)N1CCOCC1`, 9.09% (active).
The result for `CC1=C(C(=O)Nc2ccc(Cl)cc2)C(c2ccc([N+](=O)[O-])cc2)n2nnnc2N1` (stereo not given) reads 0.405%.
Turning to `O=C1CC[C@@H](CN(Cc2ccccn2)Cc2nc(-c3ccc4c(c3)OCO4)no2)N1`, the activation was -0.5%.
For the compound `COc1cc2nc(-c3ccc4c(c3)C(=O)N(CCC(C)C)C4=O)oc(=O)c2cc1OC`, the activation was 5.83% (active).
